What follows are compounds tested on CASK. Conditions: concentration: 1 μM, replicates: in singlicate; n = 1.
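Also: KINOMEscan kinase panel screen.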

Row | SMILES | %Inh
1 | Fc1ccc(Nc2nccc(-c3c(-c4ccc(Cl)cc4)nn4ncccc34)n2)cc1F [GW829058] | 26%
2 | CS(=O)(=O)CCNCc1ccc(-c2ccc3ncnc(Nc4ccc(OCc5ccccc5)c(Cl)c4)c3c2)o1.Cl [GW574783] | 3%
3 | Cn1ccc2ncnc(Oc3ccc(NC(=O)Nc4cccnc4)c(Cl)c3)c21 | 0%
4 | COc1ccc(NC(=O)c2ccc(-c3cc(-c4nnc(C)o4)ccc3C)cc2)cc1 [GW595885] | 21%
5 | NC(=O)c1sc(-n2cnc3ccccc32)cc1OCc1ccccc1F [GSK1024306] | 49%
6 | Fc1ccc(-c2ncn(CCCNCc3ccccc3)c2-c2ccncc2)cc1 | 27%
7 | CCC(CC)(CC)n1cnc2c(N)ncnc21 [SKF-97620] | 42%
8 | N#Cc1ccc(Oc2ccc(Nc3ncnc4cc[nH]c34)cc2Cl)cc1 | 0%
9 | O=C(Nc1n[nH]c2nc(-c3ccco3)c(Br)cc12)c1ccc(CN2CCCC2)cc1.O=C(O)[C@H](O)[C@@H](O)C(=O)O [SB-742352] | 0%
10 | COc1ccc(-c2nc3n(c2-c2ccncc2)CCC3)cc1 [SKF-104493] | 0%
11 | O=C(NCCCN1CCCC1=O)c1cnc(NCc2cc(Cl)ccc2Cl)nc1NC1CCNCC1 | 78%
12 | O=C(Nc1ccccc1)Nc1ccc(Oc2ccc3nccn3n2)cc1 | 7%
13 | CCCc1ccc(S(=O)(=O)NC2CCN(c3ccnc(Nc4ccc(OC)cc4)n3)C2)cc1 (centres unmarked) [GSK1379737] | 22%
14 | COC(=O)c1c(-c2ccccc2)c2cc(Cl)ccc2c(=O)n1Cc1ccc(S(C)(=O)=O)cc1 | 0%
15 | CC(C)N1CCC(n2cnc(-c3ccc(F)cc3)c2-c2ccnc(N)n2)CC1 [SB-223132] | 0%
16 | Nc1n[nH]c2nnc(-c3ccccc3)cc12 [SB-517389] | 18%
17 | C[C@H]1CC[C@@H](C(=O)Nc2ccccc2)CN1c1cc(-c2ccc3c(N)n[nH]c3c2)nc(N)n1 [GSK2283293] | 4%
18 | CN1CCC(n2cnc(-c3ccc(F)cc3)c2-c2ccnc(NC3CCNCC3)n2)CC1 [SB-229482] | 20%
19 | Fc1cccc(COc2ccc(Nc3ncnc4sc(-c5ccc[nH]5)cc34)cc2Cl)c1 [GW707818] | 15%
20 | O=C(Nc1ccccc1F)NC1CCN(c2ccnc(Nc3ccc(F)cc3)n2)C1 (centres unmarked) [GSK1379722] | 17%
21 | Clc1ccc(-c2cc(-c3c[nH]nc3-c3ccccn3)ccn2)cc1 [GW681251] | 44%
22 | COc1cc2ncnc(Nc3ccc(OCc4ccccc4Br)c(Cl)c3)c2cc1OC.Cl [GI261590] | 0%
23 | Cl.Cl.c1ccc(-c2cc3ccncc3cc2OC2CCNCC2)cc1 [GSK1122999] | 16%

The compounds below were run on T1, CDC2L1. Conditions: concentration: 1 μM, replicates: in singlicate; n = 1.
T1 construct: gene CDK11B

Row | SMILES | %Inh
24 | Oc1ccc2ncnc(Nc3ccc(OCc4ccccc4)cc3)c2c1 [GI262866] | 0%
25 | FC(F)(F)c1ccc(-c2cc(-c3c[nH]nc3-c3ccccn3)ccn2)cc1 [GW599550] | 0%
26 | CCc1nc(-c2cccc(C)c2)c(-c2ccnc(NC(=O)c3ccccc3)c2)s1 | 11%
27 | CN1c2ccc(-c3ccc(C(=O)NCCO)cc3)cc2-c2[nH]ncc2S1(=O)=O | 0%
28 | O=C(c1ccc(-c2cc(-c3c[nH]nc3-c3ccccn3)ccn2)cc1)N1CCCC1 [GW792479] | 0%
29 | COc1ccc(-c2oc3ncnc(N)c3c2-c2ccc(OC)cc2)cc1 [SB-589132] | 0%
30 | CCc1nc(-c2cccc(N(C)S(=O)(=O)c3ccccc3)c2)c(-c2ccnc(Nc3ccc(N4CCN(C(C)=O)CC4)nc3)n2)s1 [GSK1645895] | 11%
31 | Fc1cccc(COc2ccc(Nc3ncnc4cc[nH]c34)cc2Cl)c1 | 17%
32 | Cl.c1ccc(Cn2ncc3cc(Nc4ncnc5ccccc45)ccc32)cc1 [GW273749] | 0%
33 | COC(=O)c1cccc(NC(=O)NCCNc2ccnc(Nc3ccc(F)cc3)n2)c1 [GSK1379883] | 0%
34 | Cl.c1ccc(Cn2ccc3cc(Nc4ncnc5ccccc45)ccc32)cc1 [GW275568] | 23%
35 | COc1ccc(Nc2nccc(N3CCC(NC(=O)c4cccc(NC(C)=O)c4)C3)n2)cc1 (centres unmarked) [GSK1379732] | 0%
36 | Nc1nccc2scc(-c3ccc4c(c3)CCN4C(=O)Cc3cc(F)ccc3F)c12 [GSK2587663] | 0%
37 | Fc1ccc(Nc2nccc(-c3c(-c4ccc(Cl)cc4)nn4ncccc34)n2)cc1F [GW829058] | 6%
38 | CS(=O)(=O)CCNCc1ccc(-c2ccc3ncnc(Nc4ccc(OCc5ccccc5)c(Cl)c4)c3c2)o1.Cl [GW574783] | 0%
39 | Cn1ccc2ncnc(Oc3ccc(NC(=O)Nc4cccnc4)c(Cl)c3)c21 | 9%
40 | COc1ccc(NC(=O)c2ccc(-c3cc(-c4nnc(C)o4)ccc3C)cc2)cc1 [GW595885] | 0%
41 | NC(=O)c1sc(-n2cnc3ccccc32)cc1OCc1ccccc1F [GSK1024306] | 0%

Row | SMILES | %Inh
42 | Fc1ccc(-c2ncn(CCCNCc3ccccc3)c2-c2ccncc2)cc1 | 0%
43 | CCC(CC)(CC)n1cnc2c(N)ncnc21 [SKF-97620] | 0%
44 | N#Cc1ccc(Oc2ccc(Nc3ncnc4cc[nH]c34)cc2Cl)cc1 | 14%
45 | O=C(Nc1n[nH]c2nc(-c3ccco3)c(Br)cc12)c1ccc(CN2CCCC2)cc1.O=C(O)[C@H](O)[C@@H](O)C(=O)O [SB-742352] | 0%
46 | COc1ccc(-c2nc3n(c2-c2ccncc2)CCC3)cc1 [SKF-104493] | 0%
47 | O=C(NCCCN1CCCC1=O)c1cnc(NCc2cc(Cl)ccc2Cl)nc1NC1CCNCC1 | 0%
48 | O=C(Nc1ccccc1)Nc1ccc(Oc2ccc3nccn3n2)cc1 | 0%
49 | CCCc1ccc(S(=O)(=O)NC2CCN(c3ccnc(Nc4ccc(OC)cc4)n3)C2)cc1 (centres unmarked) [GSK1379737] | 0%
50 | COC(=O)c1c(-c2ccccc2)c2cc(Cl)ccc2c(=O)n1Cc1ccc(S(C)(=O)=O)cc1 | 10%
51 | CC(C)N1CCC(n2cnc(-c3ccc(F)cc3)c2-c2ccnc(N)n2)CC1 [SB-223132] | 5%
52 | Nc1n[nH]c2nnc(-c3ccccc3)cc12 [SB-517389] | 0%
53 | C[C@H]1CC[C@@H](C(=O)Nc2ccccc2)CN1c1cc(-c2ccc3c(N)n[nH]c3c2)nc(N)n1 [GSK2283293] | 0%
54 | CN1CCC(n2cnc(-c3ccc(F)cc3)c2-c2ccnc(NC3CCNCC3)n2)CC1 [SB-229482] | 0%
55 | Fc1cccc(COc2ccc(Nc3ncnc4sc(-c5ccc[nH]5)cc34)cc2Cl)c1 [GW707818] | 20%
56 | O=C(Nc1ccccc1F)NC1CCN(c2ccnc(Nc3ccc(F)cc3)n2)C1 (centres unmarked) [GSK1379722] | 0%
57 | Clc1ccc(-c2cc(-c3c[nH]nc3-c3ccccn3)ccn2)cc1 [GW681251] | 0%
58 | COc1cc2ncnc(Nc3ccc(OCc4ccccc4Br)c(Cl)c3)c2cc1OC.Cl [GI261590] | 2%
59 | Cl.Cl.c1ccc(-c2cc3ccncc3cc2OC2CCNCC2)cc1 [GSK1122999] | 15%
